# In paper PMC5540273 (PLoS ONE, 2017):
# “And” between values parts separate entries of the source, which are not always exact repeats. Equal entries are not always repeated. Where two headings read alike, the source gives them in different places.
# Experiments:
# [1] = test system: CSF1R-autoinhibited; conditions: concentration: 1 μM, replicates: in singlicate, n = 1
# [2] = test system: CSF1R; conditions: concentration: 1 μM, replicates: in singlicate, n = 1
# [3] = test system: CSK; conditions: concentration: 1 μM, replicates: in singlicate; n = 1
# [4] = test system: CSNK1A1L; conditions: concentration: 1 μM, replicates: in singlicate, n = 1
# [5] = test system: CSNK1A1; conditions: concentration: 1 μM, replicates: in singlicate; n = 1
# [6] = test system: CSNK1D; conditions: concentration: 1 μM, replicates: in singlicate, n = 1
# [7] = test system: CSNK1E; conditions: concentration: 1 μM, replicates: in singlicate, n = 1
# [8] = test system: CSNK1G1; conditions: concentration: 1 μM, replicates: in singlicate, n = 1
# [9] = test system: CSNK1G2; conditions: concentration: 1 μM, replicates: in singlicate; n = 1
# [10] = test system: CSNK1G3; conditions: concentration: 1 μM, replicates: in singlicate, n = 1
# [11] = test system: CSNK2A1; conditions: concentration: 1 μM, replicates: in singlicate, n = 1
# [12] = test system: CSNK2A2; conditions: concentration: 1 μM, replicates: in singlicate, n = 1
# [13] = test system: T1, CTK; conditions: concentration: 1 μM, replicates: in singlicate, n = 1
# T1 construct: gene MATK
# [14] = test system: DAPK1; conditions: concentration: 1 μM, replicates: in singlicate, n = 1
# [15] = test system: DAPK2; conditions: concentration: 1 μM, replicates: in singlicate, n = 1
# [16] = test system: DAPK3; conditions: concentration: 1 μM, replicates: in singlicate; n = 1
# [17] = test system: T2, DCAMKL1; conditions: concentration: 1 μM, replicates: in singlicate, n = 1
# T2 construct: gene DCLK1
# [18] = test system: T3, DCAMKL2; conditions: concentration: 1 μM, replicates: in singlicate; n = 1
# T3 construct: gene DCLK2
# [19] = test system: T4, DCAMKL3; conditions: concentration: 1 μM, replicates: in singlicate, n = 1
# T4 construct: gene DCLK3
# [20] = test system: DDR1; conditions: concentration: 1 μM, replicates: in singlicate, n = 1
# 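Further: KINOMEscan kinase panel screen.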
smiles,measurement,setting,value
Oc1ccc2ncnc(Nc3ccc(OCc4ccccc4)cc3)c2c1 [GI262866],%Inh,[1],0%
same,%Inh,[2],2%
same,%Inh,[3],0%
same,%Inh,[4],0%
same,%Inh,[5],8%
same,%Inh,[6],4%
same,%Inh,[7],30%
same,%Inh,[8],0%
same,%Inh,[9],17%
same,%Inh,[10],38%
same,%Inh,[11],26%
same,%Inh,[12],10%
same,%Inh,[13],3%
same,%Inh,[14],0%
same,%Inh,[15],0%
same,%Inh,[16],0%
same,%Inh,[17],0%
same,%Inh,[18],0%
same,%Inh,[19],0%
same,%Inh,[20],7%
Cl.O=S(=O)(c1cccc(F)c1)c1ccc(Nc2ncnc3cc(Br)sc23)cc1Cl [GSK306886],%Inh,[1],0%
same,%Inh,[2],8%
same,%Inh,[3],30%
same,%Inh,[4],0%
same,%Inh,[5],0%
same,%Inh,[6],36%
same,%Inh,[7],22%
same,%Inh,[8],0%
same,%Inh,[9],0%
same,%Inh,[10],33%
same,%Inh,[11],0%
same,%Inh,[12],37%
same,%Inh,[13],0%
same,%Inh,[14],8%
same,%Inh,[15],0%
same,%Inh,[16],47%
same,%Inh,[17],6%
same,%Inh,[18],0%
same,%Inh,[19],9%
same,%Inh,[20],2%
Nc1nc(-c2ccc3c(N)n[nH]c3c2)cc(N2CCCCC2)n1 [GSK2228768],%Inh,[1],0%
same,%Inh,[2],1%
same,%Inh,[3],0%
same,%Inh,[4],1%
same,%Inh,[5],0%
same,%Inh,[6],11%
same,%Inh,[7],0%
same,%Inh,[8],0%
same,%Inh,[9],0%
same,%Inh,[10],4%
same,%Inh,[11],0%
same,%Inh,[12],12%
same,%Inh,[13],0%
same,%Inh,[14],3%
same,%Inh,[15],0%
same,%Inh,[16],6%
same,%Inh,[17],0%
same,%Inh,[18],15%
same,%Inh,[19],0%
same,%Inh,[20],0%
COc1ccc(-c2nc3n(c2-c2ccncc2)CCC3)cc1 [SKF-104493],%Inh,[1]; 1 µM,6% and 9%
same,%Inh,[2]; 1 µM,23% and 2%
same,%Inh,[3],0%
same,%Inh,[4]; 1 µM,12% and 0%
same,%Inh,[5],0%
same,%Inh,[6]; 1 µM,40% and 18%
same,%Inh,[7]; 1 µM,22% and 7%
same,%Inh,[8]; 1 µM,0% and 13%
same,%Inh,[9],0%
same,%Inh,[10]; 1 µM,6% and 14%
same,%Inh,[11]; 1 µM,0% and 2%
same,%Inh,[12]; 1 µM,13% and 15%
same,%Inh,[13]; 1 µM,25% and 0%
same,%Inh,[14]; 1 µM,82% and 21%
same,%Inh,[15]; 1 µM,0% and 6%
same,%Inh,[16],0%
same,%Inh,[17]; 1 µM,21% and 0%
same,%Inh,[18],0%
same,%Inh,[19]; 1 µM,0% and 18%
same,%Inh,[20]; 1 µM,33% and 67%
CS(=O)(=O)CCNCc1ccc(-c2ccc3ncnc(Nc4ccc(OCc5ccccc5)c(Cl)c4)c3c2)o1.Cl [GW574783],%Inh,[1],7%
same,%Inh,[2],0%
same,%Inh,[3],0%
same,%Inh,[4],20%
same,%Inh,[5],0%
same,%Inh,[6],15%
same,%Inh,[7],10%
same,%Inh,[8],0%
same,%Inh,[9],0%
same,%Inh,[10],6%
same,%Inh,[11],3%
same,%Inh,[12],5%
same,%Inh,[13],0%
same,%Inh,[14],0%
same,%Inh,[15],0%
same,%Inh,[16],0%
same,%Inh,[17],0%
same,%Inh,[18],0%
same,%Inh,[19],4%
same,%Inh,[20],10%
CCc1nc(-c2cccc(N(C)S(=O)(=O)c3ccccc3)c2)c(-c2ccnc(Nc3ccc(N4CCN(C(C)=O)CC4)nc3)n2)s1 [GSK1645895],%Inh,[1],0%
same,%Inh,[2],17%
same,%Inh,[3],50%
same,%Inh,[4],0%
same,%Inh,[5],0%
same,%Inh,[6],2%
same,%Inh,[7],55%
same,%Inh,[8],20%
same,%Inh,[9],0%
same,%Inh,[10],26%
same,%Inh,[11],18%
same,%Inh,[12],6%
same,%Inh,[13],0%
same,%Inh,[14],21%
same,%Inh,[15],0%
same,%Inh,[16],4%
same,%Inh,[17],10%
same,%Inh,[18],0%
same,%Inh,[19],4%
same,%Inh,[20],44%
CS(=O)(=O)CCNCc1nc(-c2ccc3ncnc(Nc4ccc(OCc5cccc(F)c5)c(Cl)c4)c3c2)cs1.Cl [GW583340],%Inh,[1],0%
same,%Inh,[2],8%
same,%Inh,[3],12%
same,%Inh,[4],0%
same,%Inh,[5],0%
same,%Inh,[6],4%
same,%Inh,[7],45%
same,%Inh,[8],17%
same,%Inh,[9],0%
same,%Inh,[10],24%
same,%Inh,[11],2%
same,%Inh,[12],17%
same,%Inh,[13],0%
same,%Inh,[14],25%
same,%Inh,[15],0%
same,%Inh,[16],6%
same,%Inh,[17],16%
same,%Inh,[18],0%
same,%Inh,[19],0%
same,%Inh,[20],4%
Cc1cccc(-c2nc(Nc3ccc4[nH]nnc4c3)c3ccccc3n2)n1 [GW867587],%Inh,[1],0%
same,%Inh,[2],0%
same,%Inh,[3],0%
same,%Inh,[4],0%
same,%Inh,[5],0%
same,%Inh,[6],4%
same,%Inh,[7],0%
same,%Inh,[8],0%
same,%Inh,[9],0%
same,%Inh,[10],0%
same,%Inh,[11],80%
same,%Inh,[12],45%
same,%Inh,[13],10%
same,%Inh,[14],0%
same,%Inh,[15],0%
same,%Inh,[16],0%
same,%Inh,[17],0%
same,%Inh,[18],0%
same,%Inh,[19],0%
same,%Inh,[20],0%
O=C(CCO)NCCn1ccc2ncnc(Nc3ccc(Oc4cccc(C(F)(F)F)c4)c(Cl)c3)c21,%Inh,[1],0%
same,%Inh,[2],0%
same,%Inh,[3],3%
same,%Inh,[4],0%
same,%Inh,[5],0%
same,%Inh,[6],0%
same,%Inh,[7],0%
same,%Inh,[8],0%
same,%Inh,[9],0%
same,%Inh,[10],0%
same,%Inh,[11],0%
same,%Inh,[12],0%
same,%Inh,[13],0%
same,%Inh,[14],11%
same,%Inh,[15],0%
same,%Inh,[16],0%
same,%Inh,[17],39%
same,%Inh,[18],0%
same,%Inh,[19],0%
same,%Inh,[20],0%
